Measurements reported in PubChem BioAssay (Tox21).
Values joined by “and” are separate entries in the source; they are usually repeats but may differ in a detail not shown here. Equal values may be shown once. The source holds several records for some structures; these can differ, active in one and inactive in another. Active and inactive are the calls of the source. Unless noted, calls follow the shape of the dose curve; as a rule, active = well fitted curve in the direction sought with a large enough effect in the repeat runs; inconclusive = weak or mixed curves; inactive = no such curve, though single readings can be large; an effect the other way counts as inactive or inconclusive.

Tests used:
[1] = qHTS assay to identify small molecule antagonists of the thyroid receptor (TR) signaling pathway - cell viability counter screen (AID 743064); also: nearly all actives have a fitted effect of over 50% in size; also: potency is read from the fitted curve at half-maximal effect
How it was run: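 GH3.TRE-Luc rat pituitary cells dosed after 4 hr plating, co-stimulated with T3 at 1 nM final, incubated 23.5 h at 37 C. Viability measured in the same wells by CellTiter-Fluor fluorescence after 30 min further at 37 C.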

[2] = qHTS assay to identify small molecule antagonists of the thyroid receptor (TR) signaling pathway (AID 743065); also: nearly all actives have a fitted effect of over 55% in size; also: potency is read from the fitted curve at half-maximal effect
How it was run: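 GH3.TRE-Luc rat pituitary cells carrying two TR response elements driving luciferase were plated for 4 h, given compound plus 1 nM T3 (final), and incubated 23.5 h at 37 C. ONE-Glo luminescence measured reporter inhibition; CellTiter-Fluor fluorescence tracked cytotoxicity.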

[3] = test system: thyroid hormone receptor (rat, GH3 cells); assay: qHTS assay to identify small molecule agonists of the thyroid receptor (TR) signaling pathway (AID 743066; calls by dose curve)
[4] = qHTS assay to identify small molecule antagonists of the estrogen receptor alpha (ER-alpha) signaling pathway - cell viability counter screen (AID 743074; calls by dose curve; also: nearly all actives have a fitted effect of over 45% in size; also: potency is read from the fitted curve at half-maximal effect)
[5] = biological target: Estrogen receptor (Homo sapiens) (UniProt P03372); assay: qHTS assay to identify small molecule agonists of the estrogen receptor alpha (ER-alpha) signaling pathway (AID 743075; calls by dose curve; also: potency is read from the fitted curve at half-maximal effect)
Chain of Estrogen receptor (Homo sapiens) (P03372 whole entry, looked up): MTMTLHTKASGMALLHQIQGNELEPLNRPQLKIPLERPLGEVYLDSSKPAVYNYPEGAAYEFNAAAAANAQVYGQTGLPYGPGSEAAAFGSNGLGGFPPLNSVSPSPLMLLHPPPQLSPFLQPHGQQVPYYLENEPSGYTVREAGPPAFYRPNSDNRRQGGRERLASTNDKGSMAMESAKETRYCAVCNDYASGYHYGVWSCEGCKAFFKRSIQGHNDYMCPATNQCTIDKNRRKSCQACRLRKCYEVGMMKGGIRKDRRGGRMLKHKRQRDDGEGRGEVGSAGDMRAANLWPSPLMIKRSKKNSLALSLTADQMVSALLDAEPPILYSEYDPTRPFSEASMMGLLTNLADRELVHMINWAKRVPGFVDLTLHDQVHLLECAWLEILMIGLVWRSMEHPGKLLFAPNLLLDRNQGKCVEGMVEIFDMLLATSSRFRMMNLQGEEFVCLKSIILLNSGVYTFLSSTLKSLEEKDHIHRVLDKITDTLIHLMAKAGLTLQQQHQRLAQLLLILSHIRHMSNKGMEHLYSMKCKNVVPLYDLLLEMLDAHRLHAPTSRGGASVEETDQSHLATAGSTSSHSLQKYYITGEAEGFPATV

[6] = biological target: Estrogen receptor (Homo sapiens) (UniProt P03372); assay: qHTS assay to identify small molecule agonists of the estrogen receptor alpha (ER-alpha) signaling pathway using the BG1 cell line (AID 743079); conditions: BG1Luc4E2 cells, ERE-luciferase agonist, 22 h; activation: at 70.3 µM (top of the series); also: nearly all actives have a fitted effect of over 20% in size
[7] = qHTS assay to identify small molecule antagonists of the estrogen receptor alpha (ER-alpha) signaling pathway using the BG1 cell line (AID 743080; calls by dose curve;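 also: BG1 cells stimulated with 17beta-estradiol alongside compound; nearly all actives have a fitted effect of over 25% in size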; also: potency is read from the fitted curve at half-maximal effect)
How it was run: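 Readout is ONE-Glo luminescence, taken 30 min at room temperature after reagent addition, preceded by a CellTiter-Fluor viability read; BG1-Luc-4E2 cells had received compound and 17beta-estradiol for 21.5 h at 37 C.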

[8] = qHTS assay to identify small molecule antagonists of the estrogen receptor alpha (ER-alpha) signaling pathway using the BG1 cell line - cell viability counter screen (AID 743081);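 also: compound given together with 17beta-estradiol as the ER stimulus; nearly all actives have a fitted effect of over 45% in size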; also: potency is read from the fitted curve at half-maximal effect
[9] = qHTS assay to identify aromatase inhibitors - cell viability counter screen (AID 743084);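 also: cells stimulated with testosterone during compound exposure; nearly all actives have a fitted effect of over 55% in size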; also: potency is read from the fitted curve at half-maximal effect
[10] = qHTS assay to identify small molecule that activate the aryl hydrocarbon receptor (AhR) signaling pathway - cell viability counter screen (AID 743086); also: nearly all actives have a fitted effect of over 45% in size; also: potency is read from the fitted curve at half-maximal effect
How it was run: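 HepG2-AhR-luc (HG2L7.5c1) cells, 4000/well, were preincubated 5 h at 37C, exposed to compound in qHTS format for 24 hr at 37C, then given CellTiter-Fluor for 30 min; viability was read as fluorescence in the reporter wells.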

[11] = biological target: Peroxisome proliferator-activated receptor gamma (Homo sapiens) (UniProt P37231); assay: qHTS assay to identify small molecule antagonists of the peroxisome proliferator-activated receptor gamma (PPARg) signaling pathway (AID 743191; calls by dose curve; also: nearly all actives have a fitted effect of over 30% in size; also: potency is read from the fitted curve at half-maximal effect)
Chain of Peroxisome proliferator-activated receptor gamma (Homo sapiens) (P37231 whole entry, looked up): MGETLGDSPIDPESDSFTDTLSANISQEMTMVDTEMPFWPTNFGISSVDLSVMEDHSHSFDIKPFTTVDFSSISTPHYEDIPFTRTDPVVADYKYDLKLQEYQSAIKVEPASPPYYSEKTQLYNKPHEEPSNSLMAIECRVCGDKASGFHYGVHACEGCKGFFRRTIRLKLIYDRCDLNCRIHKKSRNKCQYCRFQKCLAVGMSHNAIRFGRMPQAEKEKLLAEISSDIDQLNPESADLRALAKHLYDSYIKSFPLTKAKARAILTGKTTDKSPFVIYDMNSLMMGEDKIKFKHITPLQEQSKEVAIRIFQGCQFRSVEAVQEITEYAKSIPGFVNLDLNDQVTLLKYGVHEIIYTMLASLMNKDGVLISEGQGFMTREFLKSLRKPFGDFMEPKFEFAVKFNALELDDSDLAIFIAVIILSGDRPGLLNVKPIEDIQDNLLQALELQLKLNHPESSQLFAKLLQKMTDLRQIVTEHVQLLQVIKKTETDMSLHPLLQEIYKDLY
How it was run: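 GeneBLAzer PPARg UAS-bla HEK293H cells carrying a UAS-driven beta-lactamase reporter were plated at 3000 cells/well, preincubated 5 h at 37C, then given compound for 17 h at 37C; LiveBLAzer B/G FRET substrate was read after 1 h at room temperature.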

[12] = qHTS assay to identify small molecule antagonists of the peroxisome proliferator-activated receptor gamma (PPARg) signaling pathway - cell viability counter screen (AID 743194); conditions: Potency: co-treated with 50 nM rosiglitazone unless noted; also: nearly all actives have a fitted effect of over 55% in size; also: potency is read from the fitted curve at half-maximal effect
How it was run: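 PPARg-UAS-bla HEK293H cells were plated, rested 5 h at 37 C, then treated with compounds plus rosiglitazone (50 nM final) for 17 h at 37 C; viability was then read by CellTiter-Glo luminescence after 30 min at room temperature.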

[13] = qHTS assay for small molecule agonists of the antioxidant response element (ARE) signaling pathway - cell viability counter screen (AID 743203; calls by dose curve; also: nearly all actives have a fitted effect of over 55% in size; also: potency is read from the fitted curve at half-maximal effect)
How it was run: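 Viability counter screen: CellTiter-Glo luminescence, read after 30 min at room temperature, in ARE-bla HepG2 wells. Compound exposure lasted 16 h at 37C/5% CO2, following a 5 h pre-incubation of the cells after plating.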

[14] = qHTS assay for small molecule activators of the heat shock response signaling pathway - cell viability counter screen (AID 743209); also: nearly all actives have a fitted effect of over 50% in size; also: potency is read from the fitted curve at half-maximal effect
How it was run: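 Cytotoxicity counter screen run in the same wells as the heat-shock bla reporter assay: HeLa HSE-bla cells, 5 h compound exposure at 37 C, viability read by CellTiter-Glo luminescence.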

[15] = biological target: Estrogen receptor (Homo sapiens) (UniProt P03372); assay: qHTS assay to identify small molecule antagonists of the estrogen receptor alpha (ER-alpha) signaling pathway (AID 743069; active = well fitted curve in the direction sought with a large enough effect in the signal ratio in the repeat runs, not every such curve was filed as active; inconclusive = weak or mixed curves, or effect the other way; inactive = no such curve, though single readings can be large or run the other way; the % refers to the signal ratio; also: potency is read from the fitted curve at half-maximal effect)
How it was run: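 Screening used a UAS-driven beta-lactamase reporter integrated into HEK293 cells expressing ER-alpha, stimulated with 17beta-estradiol alongside test compounds over 18 hr at 37C; signal came from LiveBLAzer B/G FRET fluorescence.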

Aromatase (Homo sapiens) = Aromatase (Homo sapiens) (UniProt P11511); assay: qHTS assay to identify aromatase inhibitors (AID 743083); also: nearly all actives have a fitted effect of over 55% in size; also: potency is read from the fitted curve at half-maximal effect
Chain of Aromatase (Homo sapiens) (P11511 whole entry, looked up): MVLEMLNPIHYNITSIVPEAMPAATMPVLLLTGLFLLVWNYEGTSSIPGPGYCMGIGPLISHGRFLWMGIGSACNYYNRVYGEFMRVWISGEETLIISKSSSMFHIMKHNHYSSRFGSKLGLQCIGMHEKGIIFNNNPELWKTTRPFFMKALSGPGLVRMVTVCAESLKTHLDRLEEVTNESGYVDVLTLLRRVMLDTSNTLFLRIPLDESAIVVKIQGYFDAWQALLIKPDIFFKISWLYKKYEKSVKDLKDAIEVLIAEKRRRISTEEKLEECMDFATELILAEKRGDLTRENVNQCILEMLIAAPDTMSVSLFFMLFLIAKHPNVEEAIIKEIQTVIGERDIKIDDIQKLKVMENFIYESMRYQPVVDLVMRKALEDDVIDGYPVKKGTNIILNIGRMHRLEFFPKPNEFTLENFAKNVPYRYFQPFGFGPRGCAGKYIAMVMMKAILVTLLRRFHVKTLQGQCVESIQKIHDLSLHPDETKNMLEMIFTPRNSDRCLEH

[16] = biological target: Aryl hydrocarbon receptor (Homo sapiens) (UniProt P35869); assay: qHTS assay to identify small molecule that activate the aryl hydrocarbon receptor (AhR) signaling pathway (AID 743085); also: nearly all actives have a fitted effect of over 15% in size; also: potency is read from the fitted curve at half-maximal effect;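 as to activation: HG2L7.5c1 human HepG2 liver cells with stably integrated DRE-driven firefly reporter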
Chain of Aryl hydrocarbon receptor (Homo sapiens) (P35869 whole entry, looked up): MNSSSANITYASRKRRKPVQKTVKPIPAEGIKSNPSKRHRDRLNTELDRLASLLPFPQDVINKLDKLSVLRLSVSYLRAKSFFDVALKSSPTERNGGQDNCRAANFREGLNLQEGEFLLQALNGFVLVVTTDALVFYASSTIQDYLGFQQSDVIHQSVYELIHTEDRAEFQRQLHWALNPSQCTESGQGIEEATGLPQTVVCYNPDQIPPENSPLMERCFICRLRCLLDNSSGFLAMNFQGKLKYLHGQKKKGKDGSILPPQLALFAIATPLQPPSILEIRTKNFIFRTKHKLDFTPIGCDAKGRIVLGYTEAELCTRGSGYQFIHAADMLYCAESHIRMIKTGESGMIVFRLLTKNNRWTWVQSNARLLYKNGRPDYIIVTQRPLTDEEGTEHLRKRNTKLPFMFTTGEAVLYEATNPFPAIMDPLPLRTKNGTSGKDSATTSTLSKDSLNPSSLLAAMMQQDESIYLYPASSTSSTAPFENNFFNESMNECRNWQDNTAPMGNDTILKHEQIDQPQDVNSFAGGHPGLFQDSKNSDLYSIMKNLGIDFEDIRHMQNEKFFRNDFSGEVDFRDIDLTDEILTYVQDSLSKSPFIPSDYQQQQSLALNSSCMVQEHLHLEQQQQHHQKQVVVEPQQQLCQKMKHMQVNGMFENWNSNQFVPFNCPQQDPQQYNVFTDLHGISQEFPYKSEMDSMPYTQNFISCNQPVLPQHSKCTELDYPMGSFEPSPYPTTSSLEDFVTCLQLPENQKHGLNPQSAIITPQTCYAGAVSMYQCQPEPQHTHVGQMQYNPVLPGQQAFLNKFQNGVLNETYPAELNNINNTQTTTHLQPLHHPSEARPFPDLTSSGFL
How it was run: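 HepG2 cells stably carrying a 20-DRE firefly luciferase reporter (HG2L7.5c1) treated with compound for 24 hr at 37C. Luciferase read by ONE-Glo luminescence, with CellTiter-Fluor viability read first.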

[17] = qHTS assay for small molecule agonists of the antioxidant response element (ARE) signaling pathway (AID 743202; active = well fitted activation curve with a large enough effect in the signal ratio in the repeat runs, not every such curve was filed as active; inconclusive = weak or mixed curves, or effect the other way; inactive = no such curve, though single readings can be large or run the other way; the % refers to the signal ratio)
How it was run: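 Steps: seed ARE-bla HepG2 cells (2,000/well); incubate 5 h at 37 C; add compounds by pin tool; incubate 16 h at 37 C; add FRET substrate; read fluorescence after 2 h at RT.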

[18] = qHTS assay for small molecule activators of the heat shock response signaling pathway (AID 743210; active = well fitted activation curve with a large enough effect in the signal ratio in the repeat runs, with a control signal flat, not every such curve was filed as active; inconclusive = weak or mixed curves; the % refers to the signal ratio;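 also: HeLa cells with beta-lactamase reporter driven by heat shock elements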)
How it was run: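 Activation of heat shock element-controlled beta-lactamase expression is measured in HeLa cells by LiveBLAzer FRET fluorescence, with compound exposure lasting 5 h at 37 C and substrate loading 2.5 h at room temperature.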

[19] = biological target: Peroxisome proliferator-activated receptor gamma (Homo sapiens) (UniProt P37231); assay: qHTS assay to identify small molecule agonists of the peroxisome proliferator-activated receptor gamma (PPARg) signaling pathway (AID 743094; active = well fitted activation curve with a large enough effect in the signal ratio in the repeat runs, not every such curve was filed as active; inconclusive = weak or mixed curves, or effect the other way; inactive = no such curve, though single readings can be large or run the other way; the % refers to the signal ratio)
How it was run: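 Agonist activity was taken from a beta-lactamase reporter (FRET substrate, 1 h at room temperature) in HEK293H cells carrying a PPARg UAS-bla construct. Compounds in DMSO were incubated 17 h at 37C after a 5 h cell pre-incubation.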

Measured: Potency

COP(=S)(OC)Oc1ccc([N+](=O)[O-])c(C)c1
inactive: [1] | [2] | [3] | [4] | [5] | [6] | [7] | [8] | [9] | [10] | [11] | [12] | [13] | [14]

CCC[CH2][Sn]([CH2]CCC)([O]C(C)=O)[O]C(C)=O
active: [1] 19.5 µM | [2] 3.89 µM | [15] 31.2 µM [inconclusive] | Aromatase (Homo sapiens) 15.5 µM | [9] 13.8 µM | [12] 2.78 µM | [13] 6.17 µM
inactive: [3] | [4] | [5]

Brc1cccc(-c2ccccc2)c1
inactive: [1] | [2] | [3] | [4] | [5] | [7] | [8] | Aromatase (Homo sapiens) | [9] | [16] | [12] | [17] | [13] | [14] | [18]

CC(C)C(Br)C(=O)NC(N)=O (stereo not drawn)
inactive: [1] | [2] | [3] | [15] | [5] | [6] | [7] | [8] | Aromatase (Homo sapiens) | [9] | [16] | [10] | [19] | [12] | [13] | [14] | [18]

Cc1cccc(Cc2cnc[nH]2)c1C
active: [16] 13.3 µM
inactive: [1] | [2] | [3] | [15] | [5] | [6] | [7] | [8] | [9] | [19] | [11] | [12] | [13] | [14]

Nc1ccccc1-c1ccccc1
inactive: [1] | [2] | [3] | [4] | [5] | [8] | Aromatase (Homo sapiens) | [9] | [16] | [13] | [14]

CC(C)N(C(=O)CCl)c1ccccc1
active: [1] 27.3 µM and 34.4 µM | [2] 68.6 µM and 48.6 µM | [15] 15.5 µM [inconclusive] and 6.92 µM [inconclusive] | [7] 54.5 µM and 61.1 µM | Aromatase (Homo sapiens) 21.7 µM and 27.3 µM | [9] 24.3 µM | [10] 38.6 µM and 68.6 µM | [11] 3.89 µM and 3.47 µM | [12] 49 µM and 27.5 µM | [13] 6.86 µM and 3.86 µM | [14] 12.3 µM and 5.49 µM
inactive: [3] | [4] | [5] | [8]

Clc1ccc(C(c2ccc(Cl)cc2)C(Cl)Cl)cc1
62.1 µM (active) and inactive: Aromatase (Homo sapiens)
active: [1] 24.7 µM and 68.6 µM | [2] 24.7 µM and 43.3 µM | [12] 24.9 µM and 38.9 µM | [13] 54.5 µM | [14] 49 µM
inactive: [3] | [15] | [4] | [5] | [7] | [8] | [9] | [10] | [19]

CC(C)C(Nc1ccc(C(F)(F)F)cc1Cl)C(=O)OC(C#N)c1cccc(Oc2ccccc2)c1 (stereo not drawn)
inactive: [1] | [2] | [3] | [15] | [4] | [6] | [7] | [8] | Aromatase (Homo sapiens) | [9] | [16] | [10] | [12] | [13] | [14]

Oc1ccc(Cl)c(Cl)c1
active: [2] 60.2 µM | [5] 60.7 µM [inconclusive]
inactive: [1] | [3] | [4] | [7] | [8] | Aromatase (Homo sapiens) | [9] | [16] | [10] | [13] | [14] | [18]

N#Cc1sc2c(=O)c3ccccc3c(=O)c=2sc1C#N
active: [1] 24.3 µM | [2] 24.3 µM | [4] 54.9 µM | [8] 27.3 µM | Aromatase (Homo sapiens) 2.17 µM | [9] 4.33 µM | [16] 1.93 µM | [10] 6.86 µM | [11] 12.3 µM | [13] 8.63 µM | [14] 1.95 µM
inactive: [3]

CCCCn1cc[n+](C)c1 (tested in a mixture with another compound)
inactive: [1] | [2] | [3] | [4] | [8] | Aromatase (Homo sapiens) | [9] | [16] | [10] | [13] | [14]

O=S(=O)(O)F
inactive: [1] | [2] | [3] | [15] | [5] | [6] | [7] | [8] | Aromatase (Homo sapiens) | [9] | [16] | [10] | [19] | [11] | [17] | [13] | [14] | [18]

c1ccc2nc(N3CCNCC3)ccc2c1
active: [1] 29.8 µM | [2] 29.8 µM
inactive: [3] | [15] | [5] | [9] | [16] | [19] | [11] | [14] | [18]
